Assay [1] can be described thus: Nuclear factor erythroid 2-related factor 2/antioxidant responsive element (Nrf2/ARE) small molecule agonists: qHTS cell viability counter screen in human keratinocytes (AID 1919968; active means well fitted curve in the direction sought with a large enough effect in the repeat runs; an effect the other way counts as inactive or inconclusive; further: nearly all actives have a fitted effect of over 55% in size). An outline of the steps:
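Stably transfected HaCaT (KeratinoSens), 1,500/well. Test agents in DMSO were applied for 23 h, 37 C/5% CO2. CellTiter-Fluor was incubated 1 h before the fluorescence read.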

A short description of assay [2]: Nuclear factor erythroid 2-related factor 2/antioxidant responsive element (Nrf2/ARE) small molecule agonists: luciferase reporter gene qHTS assay in human keratinocytes (AID 1919969). Further: nearly all actives have a fitted effect of over 35% in size. Further: potency means the concentration at half of the fitted maximal effect.
The target of assay [3] is Gonadotropin-releasing hormone receptor (Homo sapiens) (UniProt P30968). The experiment in a line: Human gonadotropin-releasing hormone receptor (GnRHR) small molecule agonists, calcium flux assay in GnRHR-HEK293 cells (AID 1920063). Further: nearly all actives have a fitted effect of over 35% in size. An outline of the steps:
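Stable human GnRHR HEK293 line. 18 h plating, then calcium dye for 1 h at 37 C. Agonist-mode compound addition from DMSO stocks; fluorescence monitored 3 min.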

Assay [4] has as its target KiSS-1 receptor (Homo sapiens) (UniProt Q969F8). The experiment in a line: Human kisspeptin (KISS1R) small molecule agonists, calcium flux assay in KISS1R-HEK293 cells (AID 1920064; active means well fitted curve in the direction sought with a large enough effect in the repeat runs; an effect the other way counts as inactive or inconclusive). An outline of the steps:
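After overnight (18 h) culture at 37 C/5% CO2, human KISS1R-HEK293 cells received calcium dye for 1 h, then test compound; emission at 540 nm (excitation 480 nm) was tracked for 3 min.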

Assay [5] is described as follows: G protein-coupled receptor (GPCR) small molecule agonists, calcium flux assay: HEK293 wild type cell line counter screen (AID 1920065). An outline of the steps:
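Following 18 h incubation at 37 C/5% CO2, plates got calcium dye for 1 h; compounds, ATP or DMSO were then pinned in and fluorescence followed kinetically (480/540 nm).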

The nature of assay [6]: p53 small molecule agonists, cell-based qHTS assay with human liver microsomes (AID 1963577). An outline of the steps: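 Fluorescence of the beta-lactamase reporter in p53RE-bla cells, detected with LiveBLAzer substrate (2 h, room temperature, dark), served as the read-out after 16 h compound exposure at 37 C with human liver microsomes and NADPH, each 0.5 mg/mL final.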

Assay [7] can be described thus: p53 small molecule agonists, cell-based qHTS assay with rat liver microsomes (AID 1963578). An outline of the steps:
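Cells carrying a p53 response element–beta-lactamase reporter were plated and rested 5 h, then dosed with compound in DMSO plus rat liver microsomes and NADPH, each at 0.5 mg/mL final. After 16 h at 37 C, LiveBLAzer substrate was added for 2 h.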

The nature of assay [8]: p53 small molecule agonists, cell-based qHTS assay with human liver microsomes: qHTS cell viability counter screen (AID 1963579). Further: nearly all actives have a fitted effect of over 45% in size. An outline of the steps: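 Cytotoxicity counter screen: p53RE-bla, 4,000 cells/well; 5 h settle, 37 C/5% CO2; cpd + HLM 0.5 mg/mL + NADPH 0.5 mg/mL (final); 16 h, 37 C; CellTiter-Glo, 30 min RT, luminescence.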
Assay [9] is described as follows: p53 small molecule agonists, cell-based qHTS assay with rat liver microsomes: qHTS cell viability counter screen (AID 1963580). Further: nearly all actives have a fitted effect of over 45% in size. In a few lines:
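Cytotoxicity counter screen: intracellular ATP measured by CellTiter-Glo luminescence in the same wells as the beta-lactamase reporter read, on HCT-116 p53RE-bla cells exposed 16 h at 37 C to compounds with rat liver microsomes and NADPH, each 0.5 mg/mL final.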

Assay [10] is described as follows: p53 small molecule agonists, cell-based qHTS assay: qHTS cell viability counter screen (AID 1963581). Further: nearly all actives have a fitted effect of over 45% in size. An outline of the steps: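 qHTS counter screen: 16 h compound exposure at 37 C of p53RE-bla HCT-116 cells (4,000 per well, seeded 5 h prior), cell viability by ATP luminescence.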
Assay [11] can be described thus: cAMP Responsive Elements (CRE) small molecule agonists, cell-based qHTS assay (AID 1963590). An outline of the steps: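 Test agents in DMSO were incubated 3 h at 37 C/5% CO2 with CRE-bla HEK 293T cells seeded 18 h earlier; LiveBLAzer B/G FRET substrate was added and read after 2 h at room temperature.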
Assay [12] is described as follows: cAMP Responsive Elements (CRE) small molecule antagonists, cell-based qHTS assay (AID 1963591; active means well fitted inhibition curve with a large enough effect in the signal ratio in the repeat runs, not every such curve was filed as active; the % refers to the signal ratio). An outline of the steps: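 Reporter line CRE-bla HEK 293T in dialyzed-FBS DMEM; cells preincubated 18 h, treated 3 h with compound plus NKH477 (0.25 uM final); LiveBLAzer FRET, 2 h RT.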
Assay [13] deals with Beta-2 adrenergic receptor (Homo sapiens) (UniProt P07550). The experiment in a line: Adrenergic beta2 receptor (ADRB2) small molecule antagonists, cell-based qHTS assay (AID 1963592). Further: nearly all actives have a fitted effect of over 50% in size. Further: potency means the concentration at half of the fitted maximal effect. In a few lines: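 Assay format: CHO-ADRB2 cells, 18-20hr seeding at 37C/5% CO2, then compound plus 1nM isoproterenol agonist mix for 0.5hr RT. Homogeneous time-resolved fluorescence cAMP detection after 1hr, expressed as 665/615 nm ratio.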
Chain of Beta-2 adrenergic receptor (Homo sapiens) (P07550 whole entry, looked up): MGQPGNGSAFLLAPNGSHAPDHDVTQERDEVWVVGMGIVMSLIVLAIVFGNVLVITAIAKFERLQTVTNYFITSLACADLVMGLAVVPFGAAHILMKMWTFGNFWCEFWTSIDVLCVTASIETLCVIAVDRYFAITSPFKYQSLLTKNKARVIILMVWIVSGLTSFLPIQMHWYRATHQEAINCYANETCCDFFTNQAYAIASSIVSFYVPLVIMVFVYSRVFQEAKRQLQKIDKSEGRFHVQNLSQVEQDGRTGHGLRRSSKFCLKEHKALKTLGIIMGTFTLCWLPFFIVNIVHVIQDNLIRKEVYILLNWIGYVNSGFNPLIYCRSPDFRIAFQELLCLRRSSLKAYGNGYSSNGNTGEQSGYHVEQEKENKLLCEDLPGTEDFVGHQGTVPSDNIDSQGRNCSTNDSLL

For assay [14] the target is unchanged. The assay can be described thus: Adrenergic beta2 receptor (ADRB2) small molecule agonists, cell-based qHTS assay (AID 1963593).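 Further: CHO cells stably overexpressing human ADRB2.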 An outline of the steps:
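CHO cells stably over-expressing ADRB2 were plated overnight at 37C, then dosed with compounds plus a stimulation mix containing 100uM IBMX and 25uM Ro-20-1724 for 0.5hr at room temperature. cAMP was measured by HTRF competition, 1hr.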

The target in assay [15] is D(2) dopamine receptor (Homo sapiens) (UniProt P14416). The assay can be described thus: Dopamine D2 receptor (DRD2) small molecule agonists, cell-based qHTS assay (AID 1963594). Further: nearly all actives have a fitted effect of over 35% in size. In a few lines: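 HEK293 cells stably expressing human DRD2, pre-treated with PDE inhibitor Ro20-1724 (0.1 mM final) and compound 10 min at room temperature, then stimulated with NKH477 (200nM […]) for 30 min. cAMP read by HTRF (665/620 nm).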
Chain of D(2) dopamine receptor (Homo sapiens) (P14416 whole entry, looked up): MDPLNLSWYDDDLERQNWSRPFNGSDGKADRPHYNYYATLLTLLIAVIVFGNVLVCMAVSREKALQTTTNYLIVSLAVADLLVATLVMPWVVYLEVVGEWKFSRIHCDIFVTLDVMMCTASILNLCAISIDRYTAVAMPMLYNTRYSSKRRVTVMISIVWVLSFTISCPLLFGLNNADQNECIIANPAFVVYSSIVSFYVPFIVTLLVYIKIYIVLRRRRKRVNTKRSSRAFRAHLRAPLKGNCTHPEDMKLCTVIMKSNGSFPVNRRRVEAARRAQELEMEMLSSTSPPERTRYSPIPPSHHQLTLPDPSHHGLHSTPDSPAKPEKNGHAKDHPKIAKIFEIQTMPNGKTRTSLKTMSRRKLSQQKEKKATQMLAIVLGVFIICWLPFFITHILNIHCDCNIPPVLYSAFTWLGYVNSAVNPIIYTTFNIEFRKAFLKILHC

Assay [16] shares this target. The experiment in a line: Dopamine D2 receptor (DRD2) small molecule antagonists, cell-based qHTS assay (AID 1963595; active means well fitted inhibition curve with a large enough effect in the signal ratio in the repeat runs, with a control signal flat; the % refers to the signal ratio). In a few lines:
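HEK293 cells stably expressing DRD2, preincubated with 0.1 mM Ro20-1724 and compounds 10 min, were stimulated with 200 nM NKH477 plus 12 nM quinpirole for 30 min at room temperature; cAMP measured by HTRF (665/620 nm).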

Assay [17] is described as follows: p53 small molecule agonists, cell-based qHTS assay (AID 1963582; active means well fitted activation curve with a large enough effect in the signal ratio in the repeat runs, not every such curve was filed as active; the % refers to the signal ratio). An outline of the steps: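 Measured: fluorescence from cleaved LiveBLAzer substrate. System: p53RE-bla cells, 16 h compound treatment at 37 C, 2 h substrate step at room temperature.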
The target of assay [18] is 5-hydroxytryptamine receptor 2A (Homo sapiens) (UniProt P28223). The experiment in a line: 5-hydroxytryptamine receptor 2A (HTR2A) small molecule antagonists, cell-based qHTS assay (AID 1963586). Further: nearly all actives have a fitted effect of over 45% in size. Further: potency means the concentration at half of the fitted maximal effect. An outline of the steps: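 CHO cells stably expressing human HTR2A were plated for 18 h at 37 C, then loaded with calcium dye for 1 h. Compounds were preincubated 5 min at room temperature before DOI (4 nM solution) was added. Kinetic fluorescence was read for 3 min.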
Chain of 5-hydroxytryptamine receptor 2A (Homo sapiens) (P28223 whole entry, looked up): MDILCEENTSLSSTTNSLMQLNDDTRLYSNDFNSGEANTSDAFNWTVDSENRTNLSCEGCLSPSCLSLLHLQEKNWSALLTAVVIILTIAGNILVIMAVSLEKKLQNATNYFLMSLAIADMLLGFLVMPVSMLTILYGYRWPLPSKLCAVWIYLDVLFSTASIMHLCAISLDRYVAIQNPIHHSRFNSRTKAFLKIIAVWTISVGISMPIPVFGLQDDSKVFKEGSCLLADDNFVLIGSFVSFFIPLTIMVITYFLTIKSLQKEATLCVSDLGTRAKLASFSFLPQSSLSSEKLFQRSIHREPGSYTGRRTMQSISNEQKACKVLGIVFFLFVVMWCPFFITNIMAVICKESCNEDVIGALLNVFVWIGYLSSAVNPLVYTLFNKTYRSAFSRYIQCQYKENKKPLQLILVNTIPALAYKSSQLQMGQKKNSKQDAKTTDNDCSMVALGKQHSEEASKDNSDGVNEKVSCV

Assay [19] shares this target. The assay can be described thus: 5-hydroxytryptamine receptor 2A (HTR2A) small molecule agonists, cell-based qHTS assay (AID 1963587). Further: nearly all actives have a fitted effect of over 30% in size. Further: potency means the concentration at half of the fitted maximal effect. An outline of the steps:
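CHO cells stably expressing human HTR2A, plated 18 h, loaded with calcium dye 1 h at 37 C. Agonist mode: compounds added and intracellular calcium fluorescence recorded kinetically for 2 min at 1 sec intervals.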

In assay [20] the target is Muscarinic acetylcholine receptor M1 (Homo sapiens) (UniProt P11229). The assay can be described thus: Cholinergic receptor muscarinic 1 (CHRM1) small molecule antagonists, cell-based qHTS assay (AID 1963588). Further: nearly all actives have a fitted effect of over 40% in size. In a few lines:
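Compounds were tested at 15 concentrations in three independent runs. Dye-loaded CHRM1-CHO cells were exposed 5 min at room temperature before stimulation by acetylcholine added at 50nM. Intracellular calcium was read kinetically on FDSS for 3 min.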

The results in this text go back to PubChem BioAssay (Tox21).

“And” between values parts separate entries of the source, which are not always exact repeats. Identical values can stand only once. Inconclusive results are not listed. More than one record can exist for a structure, and the calls need not agree. The source made the active and inactive calls. Unless noted, the call rests on the fitted dose curve.

Chain of KiSS-1 receptor (Homo sapiens) (Q969F8 whole entry, looked up): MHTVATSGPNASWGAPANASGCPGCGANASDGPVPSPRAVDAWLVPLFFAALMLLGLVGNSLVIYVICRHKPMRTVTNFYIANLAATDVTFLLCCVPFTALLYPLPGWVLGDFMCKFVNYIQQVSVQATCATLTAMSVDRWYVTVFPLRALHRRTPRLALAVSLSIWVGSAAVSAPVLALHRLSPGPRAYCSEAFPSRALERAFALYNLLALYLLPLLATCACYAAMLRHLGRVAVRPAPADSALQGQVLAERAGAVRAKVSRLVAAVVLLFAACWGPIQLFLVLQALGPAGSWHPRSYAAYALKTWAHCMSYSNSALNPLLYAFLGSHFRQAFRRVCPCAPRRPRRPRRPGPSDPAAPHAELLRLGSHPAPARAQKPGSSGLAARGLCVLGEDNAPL
Chain of Gonadotropin-releasing hormone receptor (Homo sapiens) (P30968 whole entry, looked up): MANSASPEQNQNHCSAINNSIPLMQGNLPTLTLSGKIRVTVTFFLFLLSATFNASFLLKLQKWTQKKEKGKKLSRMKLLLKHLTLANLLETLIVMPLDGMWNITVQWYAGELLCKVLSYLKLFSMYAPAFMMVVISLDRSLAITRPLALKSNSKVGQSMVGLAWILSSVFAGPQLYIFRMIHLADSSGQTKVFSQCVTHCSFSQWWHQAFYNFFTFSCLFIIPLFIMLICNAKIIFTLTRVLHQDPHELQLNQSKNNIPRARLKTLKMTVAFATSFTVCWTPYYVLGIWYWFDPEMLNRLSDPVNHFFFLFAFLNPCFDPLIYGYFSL
Chain of Muscarinic acetylcholine receptor M1 (Homo sapiens) (P11229 whole entry, looked up): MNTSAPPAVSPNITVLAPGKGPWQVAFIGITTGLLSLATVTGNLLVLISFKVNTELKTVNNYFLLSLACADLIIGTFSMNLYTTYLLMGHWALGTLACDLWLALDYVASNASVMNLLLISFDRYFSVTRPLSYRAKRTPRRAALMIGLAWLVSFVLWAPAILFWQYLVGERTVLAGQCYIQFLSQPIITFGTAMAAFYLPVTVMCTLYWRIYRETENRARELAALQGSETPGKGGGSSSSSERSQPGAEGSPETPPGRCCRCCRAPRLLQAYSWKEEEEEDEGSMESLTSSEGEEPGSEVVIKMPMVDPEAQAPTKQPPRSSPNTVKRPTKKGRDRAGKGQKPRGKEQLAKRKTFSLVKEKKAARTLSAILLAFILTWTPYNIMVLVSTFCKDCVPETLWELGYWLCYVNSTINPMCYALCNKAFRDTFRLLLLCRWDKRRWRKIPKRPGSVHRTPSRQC

Regarding `CC(=O)Nc1cccc(O)c1`, the Potency result in assay [1], in [2], in [3], in [4], in [5] and in assay [6] was “inactive” in each case. In addition, the Potency result in assay [7], in assay [8], in assay [9], in assay [10], in assay [11] and in [12] was “inactive” each time. Further, the Potency entry in [13], in assay [14] and in [15] was “inactive” throughout.

With `C[C@]12CC[C@@H]3c4ccc(O)cc4CC[C@H]3[C@@H]1CC[C@H]2O`, the Potency result in assay [1], in assay [2], in [3], in assay [4], in [5] and in [6] was “inactive” in each case. Moreover, the Potency entry in [7], in [8], in [9], in [10], in assay [11] and in [12] was “inactive” in each case. In addition, the Potency result in [13], in [14], in assay [15] and in [16] was “inactive” in each case.

As for `CC12CCC(CC1)C(C)(C)O2`, the Potency result in [1], in assay [2], in assay [3], in assay [4], in assay [5] and in [6] was “inactive” each time. Besides, the Potency entry in [7], in assay [8], in assay [9], in assay [10], in [11] and in [12] was “inactive” in each case. The Potency result in [13], in assay [14], in assay [15] and in assay [16] was “inactive” in each case.

Regarding `CC(=O)CCc1ccccc1`, the Potency entry in assay [1], in [2], in assay [3], in assay [4], in assay [5] and in assay [6] was “inactive” each time. For the same molecule, the Potency result in [7], in assay [8], in [9], in assay [17], in assay [18] and in assay [19] was “inactive” throughout. The Potency entry in assay [11], in assay [12], in assay [13], in [14], in assay [15] and in assay [16] was “inactive” each time.

For `CCN(CCN)c1cccc(C)c1`, the Potency result in [1], in assay [2], in assay [3], in [4], in [5] and in assay [6] was “inactive” in each case. Moreover, the Potency entry in assay [7], in assay [8], in assay [9], in assay [17], in assay [20] and in assay [11] was “inactive” throughout. Besides, the Potency entry in assay [12] and in assay [16] was “inactive” each time. The Potency was 0.53 µM (active) in [18]; 393 nM (active) and 776 nM (active) in assay [19]; 24.6 µM (active) in assay [13].

On to `O=C1CCC(N2C(=O)c3ccccc3C2=O)C(=O)N1` (centres undefined), for which the Potency result in assay [1], in assay [2], in assay [3], in [4], in [5] and in [6] was “inactive” each time. The Potency result in [7], in assay [8], in [9], in assay [10], in assay [11] and in [12] was “inactive” throughout. Further, the Potency entry in assay [13], in [15] and in [16] was “inactive” each time.

As to `CC(=O)c1ccc(S(=O)(=O)NC(=O)NC2CCCCC2)cc1`, the Potency entry in assay [1], in [2], in assay [3], in assay [4], in assay [5] and in assay [6] was “inactive” in each case. The Potency entry in [7], in [8], in assay [9], in assay [10], in [18] and in [19] was “inactive” throughout. Moreover, the Potency result in assay [11], in assay [12], in [13], in assay [14], in assay [15] and in assay [16] was “inactive” throughout.

On to `Nc1ccc(Nc2ccccc2)cc1`, for which the Potency entry in [1], in assay [3], in assay [4], in [5], in assay [6] and in assay [7] was “inactive” each time. The Potency entry in assay [8], in [9], in assay [17], in [20], in [11] and in assay [12] was “inactive” throughout. Further, the Potency was 53.9 µM (active) and inactive and 30.6 µM (active) in assay [2]; “inactive and 3.75 µM (active)” in [18].
